Assay results published in PubChem BioAssay.
Active and inactive are the calls of the source. Unless noted, the rule behind the calls is not given here.

Key:
[1] = compounds binding Alexa647 anti-His antibody – biochemical, small-molecule microarray, 635 nm fluorescence, artefact control for SMM control protein annotation, primary screen (AID 1128); details: higher = more signal;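 note: score merges feature fluorescence with signal-to-noise for each printed compound spot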
[2] = tested on: Human papillomavirus type 1a E7 protein (residues 1-88); assay: HPV1a E7 small-molecule binders, primary screen, biochemical, small-molecule microarray, residues 1-88, 635 nm (AID 1129); details: small-molecule microarray binding, fluorescence 635 nm; higher = more signal
[3] = biological target: Focal adhesion kinase 1 (Homo sapiens) (UniProt Q05397); assay: PTK2 protein binding on printed compound slides – biochemical, small-molecule microarray, 635/667 nm fluorescence, BSA, DTT, primary screen (AID 1130); details: 635 nm fluorescence, higher = more signal;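 note: composite of spot emission at 667 nm and signal to noise over triplicate slides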
Sequence of Focal adhesion kinase 1 (Homo sapiens) (Q05397 whole entry, looked up): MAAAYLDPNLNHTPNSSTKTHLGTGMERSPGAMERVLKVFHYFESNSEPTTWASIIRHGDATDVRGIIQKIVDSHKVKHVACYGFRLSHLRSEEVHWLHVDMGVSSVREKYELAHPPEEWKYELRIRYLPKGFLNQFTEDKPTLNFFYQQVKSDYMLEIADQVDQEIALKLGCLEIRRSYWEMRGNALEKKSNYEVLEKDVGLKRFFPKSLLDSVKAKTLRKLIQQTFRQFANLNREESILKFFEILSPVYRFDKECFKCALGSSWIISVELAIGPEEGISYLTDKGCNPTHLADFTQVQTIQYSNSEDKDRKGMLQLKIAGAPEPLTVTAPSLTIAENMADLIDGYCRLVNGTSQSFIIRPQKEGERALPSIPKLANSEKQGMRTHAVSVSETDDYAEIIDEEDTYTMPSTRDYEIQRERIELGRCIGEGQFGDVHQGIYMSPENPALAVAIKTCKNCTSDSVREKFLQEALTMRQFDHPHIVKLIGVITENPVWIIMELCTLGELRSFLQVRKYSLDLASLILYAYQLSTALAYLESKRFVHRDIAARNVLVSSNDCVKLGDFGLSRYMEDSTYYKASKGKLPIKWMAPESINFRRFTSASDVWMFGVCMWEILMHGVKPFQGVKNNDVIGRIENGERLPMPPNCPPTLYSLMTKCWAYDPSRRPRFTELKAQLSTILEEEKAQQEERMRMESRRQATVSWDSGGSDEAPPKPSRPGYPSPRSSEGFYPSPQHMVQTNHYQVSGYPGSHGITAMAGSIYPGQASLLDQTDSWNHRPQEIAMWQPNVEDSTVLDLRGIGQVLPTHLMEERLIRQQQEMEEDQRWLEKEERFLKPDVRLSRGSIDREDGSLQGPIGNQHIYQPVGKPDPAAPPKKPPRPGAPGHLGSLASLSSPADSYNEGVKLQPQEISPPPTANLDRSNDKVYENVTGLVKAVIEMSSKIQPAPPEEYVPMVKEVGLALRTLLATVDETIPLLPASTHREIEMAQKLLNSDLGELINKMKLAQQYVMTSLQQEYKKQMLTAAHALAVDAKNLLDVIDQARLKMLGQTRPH

[4] = tested on: Fibrinogen (Alexa647-labelled); assay: Alexa647-fibrinogen binding to printed small molecules – biochemical, small-molecule microarray, 635/667 nm fluorescence, artefact control for SMM control-protein annotation, profiling panel (AID 1131); details: fibrinogen-A647 binding fluorescence, higher = more signal;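 note: z-score merges 667 nm fluorescence with per-spot signal-to-noise over triplicate slides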
[5] = biological target: Follistatin (Homo sapiens) (UniProt P19883); assay: FST protein binding to printed compounds – biochemical, small-molecule microarray, 635/667 nm fluorescence, primary screen (AID 1132); details: 635 nm fluorescence, higher = more signal
Sequence of Follistatin (Homo sapiens) (P19883 whole entry, looked up): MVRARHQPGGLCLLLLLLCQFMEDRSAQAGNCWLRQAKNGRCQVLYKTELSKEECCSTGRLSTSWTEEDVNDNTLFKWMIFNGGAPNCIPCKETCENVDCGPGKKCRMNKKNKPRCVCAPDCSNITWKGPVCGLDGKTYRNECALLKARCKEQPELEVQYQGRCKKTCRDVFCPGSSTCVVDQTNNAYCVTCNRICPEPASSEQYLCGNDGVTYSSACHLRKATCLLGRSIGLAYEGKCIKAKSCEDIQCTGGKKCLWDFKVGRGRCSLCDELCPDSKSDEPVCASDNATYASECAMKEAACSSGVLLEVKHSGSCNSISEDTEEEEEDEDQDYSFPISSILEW

[6] = biological target: Fibroblast growth factor 2 (Homo sapiens) (UniProt P09038); assay: basic fibroblast growth factor binding to printed compounds – biochemical, small-molecule microarray, 635/667 nm fluorescence, primary screen (AID 1133); details: FGF2, fluorescence 635/667, higher = more signal
Sequence of Fibroblast growth factor 2 (Homo sapiens) (P09038 whole entry, looked up): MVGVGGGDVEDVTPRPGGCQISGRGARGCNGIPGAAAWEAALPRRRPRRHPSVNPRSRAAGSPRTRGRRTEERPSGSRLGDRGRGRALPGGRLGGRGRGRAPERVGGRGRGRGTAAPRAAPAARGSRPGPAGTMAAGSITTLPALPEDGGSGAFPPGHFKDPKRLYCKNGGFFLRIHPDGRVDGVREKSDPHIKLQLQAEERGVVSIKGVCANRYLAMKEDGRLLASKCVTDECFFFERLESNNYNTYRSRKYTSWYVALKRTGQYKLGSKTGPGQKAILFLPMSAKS

[7] = JC-1 mitochondrial potential readout, lung cancer cells – cell-based, A549, JC-1 fluorescence, basal, 24 h, 100 nL, profiling panel (AID 1138); details: higher = more signal;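 note: A549 lung adenocarcinoma cells under basal conditions with no added stimulus; test concentration not given here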
Lefty1 = Lefty1 protein binding to printed compounds – biochemical, small-molecule microarray, 635/667 nm fluorescence, primary screen (AID 1139); details: fluorescence 635/667, higher = more signal
[8] = tested on: wheat germ agglutinin (Triticum aestivum), Alexa647-labelled; assay: Alexa647-WGA lectin binding to printed small molecules – biochemical, small-molecule microarray, 635/667 nm fluorescence, artefact control for SMM control-protein annotation, profiling panel (AID 1140); details: WGA-A647 binding, 635 nm fluorescence, higher = more signal;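 note: score merges 667 nm feature emission with signal to noise over triplicate slides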
[9] = biological target: Luciferin 4-monooxygenase (Photinus pyralis) (UniProt P08659); assay: inhibition of purified Photinus pyralis luciferase – biochemical, luminescence, purified enzyme, 2006 set, primary screen (AID 1141); details: purified firefly luciferase, SteadyGlo luminescence, 30 min; higher = more signal, called active from +8 up or from −8 down;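 note: cell-free assay with purified firefly luciferase at 100 ng per well in PBS; test concentration not given here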
Sequence of Luciferin 4-monooxygenase (Photinus pyralis) (P08659 whole entry, looked up): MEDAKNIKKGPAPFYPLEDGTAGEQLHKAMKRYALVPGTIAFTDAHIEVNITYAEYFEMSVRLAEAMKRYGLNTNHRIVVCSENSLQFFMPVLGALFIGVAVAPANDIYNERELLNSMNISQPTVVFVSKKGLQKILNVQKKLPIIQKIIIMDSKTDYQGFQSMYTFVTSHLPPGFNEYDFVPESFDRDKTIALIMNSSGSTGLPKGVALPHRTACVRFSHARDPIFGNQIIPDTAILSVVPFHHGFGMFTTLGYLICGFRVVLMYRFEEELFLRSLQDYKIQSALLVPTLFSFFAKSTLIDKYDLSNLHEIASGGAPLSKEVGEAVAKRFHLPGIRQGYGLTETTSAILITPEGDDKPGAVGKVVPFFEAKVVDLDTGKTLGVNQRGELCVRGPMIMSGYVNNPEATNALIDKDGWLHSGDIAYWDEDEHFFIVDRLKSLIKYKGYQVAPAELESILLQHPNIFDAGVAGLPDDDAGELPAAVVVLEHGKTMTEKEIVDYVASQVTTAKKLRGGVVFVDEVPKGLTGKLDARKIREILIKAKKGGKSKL

[10] = tested on: Wnt5a (protein binding on small-molecule microarray); assay: small molecules binding Wnt5a protein – biophysical, small-molecule microarray, 635/667 nm fluorescence, primary screen (AID 1142); details: 635 nm fluorescence, higher = more signal;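 note: fluorescence read at 667 nm with signal to noise per printed feature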
[11] = ATP-based viability of Huh7 replicon cells – cell-based, CellTiter-Glo luminescence, basal, 48 h, cytotoxicity control for HCV replication inhibitor project, primary screen (AID 1143); details: higher = more signal, called active from +8 up or from −8 down;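 note: Huh7 hepatoma cells carrying a hepatitis C replication reporter with no stimulus; test concentration not given here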
[12] = Pseudomonas biofilm growth suppression – PAO1 strain, BacTiter-Glo luminescence, LB-PBS, primary screen (AID 1144); details: P. aeruginosa PAO1 biofilm, 12 h, higher = more signal
[13] = basal CRE-LacZ reporter activity in PC12 – cell-based, unstimulated, primary screen (AID 1145); details: no forskolin, luminescence, 4.5 h, higher = more signal, called active from +8 up or from −8 down
[14] = forskolin-driven CRE-LacZ activity in PC12 – cell-based, CRE-LacZ reporter, forskolin-stimulated, primary screen (AID 1146); details: luminescence, 4.5 h, higher = more signal, called active from +8 up or from −8 down;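 note: PC12 cells with 6xCRE LacZ reporter stimulated by forskolin 10 µM; beta-galactosidase reporter signal reflecting CREB driven transcription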
[15] = biological target: Streptavidin (Streptomyces avidinii) (UniProt P22629); assay: compounds binding control protein streptavidin – biophysical, small-molecule microarray, 635/667 nm fluorescence, artefact control for SMM compound annotation, primary screen (AID 1147); details: higher = more signal;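 note: signal reflects streptavidin binding to arrayed compounds as a control protein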
Sequence of Streptavidin (Streptomyces avidinii) (P22629 whole entry, looked up): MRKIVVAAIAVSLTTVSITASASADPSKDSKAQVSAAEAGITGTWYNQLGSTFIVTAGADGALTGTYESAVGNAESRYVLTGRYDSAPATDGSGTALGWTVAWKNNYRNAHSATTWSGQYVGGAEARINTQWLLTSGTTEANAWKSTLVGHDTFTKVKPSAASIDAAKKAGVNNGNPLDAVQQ

[16] = probe aInhba binding on compound microarray – biochemical, small-molecule microarray, 635/667 nm fluorescence, primary screen (AID 1148); details: higher = more signal;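 note: score merges 667nm spot fluorescence with signal-to-noise for antibody binding to printed compounds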
Torsin-1A (Homo sapiens) [17] = biological target: Torsin-1A (Homo sapiens) (UniProt O14656); assay: TOR1A wild-type binding on microarray – cell lysate, small-molecule microarray, lysate, 635/667 nm, primary screen (AID 1149); details: COS7 hTOR1A-WT lysate, 635 nm fluorescence, higher = more signal
Sequence of Torsin-1A (Homo sapiens) (O14656 whole entry, looked up): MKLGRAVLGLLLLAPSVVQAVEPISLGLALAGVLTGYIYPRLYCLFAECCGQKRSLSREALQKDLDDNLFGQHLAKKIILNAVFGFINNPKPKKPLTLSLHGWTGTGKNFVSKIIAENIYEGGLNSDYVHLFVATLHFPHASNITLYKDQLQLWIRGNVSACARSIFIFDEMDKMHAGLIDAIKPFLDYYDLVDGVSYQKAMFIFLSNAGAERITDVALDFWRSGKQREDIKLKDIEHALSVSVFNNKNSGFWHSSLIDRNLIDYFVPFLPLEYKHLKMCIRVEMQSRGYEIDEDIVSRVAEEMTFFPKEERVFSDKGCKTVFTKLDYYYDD

Torsin-1A (Homo sapiens) [18] = biological target: Torsin-1A (Homo sapiens) (UniProt O14656); assay: torsin A mutant lysate binding on microarrays – cell lysate, small-molecule microarray, COS7 lysate, 635/667 nm fluorescence, primary screen (AID 1150); details: COS7 hTOR1A mutant lysate, 635 nm fluorescence, higher = more signal;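 note: score pools 667 nm emission and signal to noise measuring lysate protein binding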
[19] = tested on: Sonic hedgehog protein (Shh); assay: Sonic hedgehog microarray binding compounds – biochemical, small-molecule microarray, 635/667 nm fluorescence, primary screen (AID 1151); details: 635 nm fluorescence, higher = more signal;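 note: Shh protein binding to compounds spotted on small-molecule microarray slides; score combines spot fluorescence intensity with signal-to-noise across triplicate slides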

Structure (SMILES)	composite z-score [1]	composite z-score [2]	composite z-score [3]	composite z-score [4]	composite z-score [5]	composite z-score [6]	z-score [7]	composite z-score (Lefty1)	composite z-score [8]	z-score [9]	composite z-score [10]	z-score [11]	z-score [12]	z-score [13]	z-score [14]	composite z-score [15]	composite z-score [16]	composite z-score (Torsin-1A (Homo sapiens) [17])	composite z-score (Torsin-1A (Homo sapiens) [18])	composite z-score [19]
NC(=O)[C@H]1[C@@H]2C(=O)O[C@@H](c3ccccc3)[C@@H](c3ccccc3)N2[C@@H](c2ccc(O)cc2)[C@]12C(=O)Nc1ccc(C#CC3(O)CCCCCC3)cc12	1.55	1.23	0.505	0.946	1.24	1.58	-1.43	0.889	0.949	0.268 (inactive)	0.0428	-4.82 (inactive)	-0.947 (inactive)	0.272 (inactive)	1.09 (inactive)	0.387	0.0074	0.375	1.37	1.46
CC1(C)[C@@H]2CC(C(O)C3C=CC4C(=O)N(c5ccccc5)C(=O)C4N3Nc3ccccc3F)=C[C@@H]1C2 (stereo not given in full)	1.41	1.2	0.218	0.938	0.876	1.26	-0.136	0.655	0.392	0.905 (inactive)	0.512	-2.69 (inactive)	-1.31 (inactive)	-0.826 (inactive)	-0.7 (inactive)	0.5	0.0291	0.233	0.541	0.625
[N-]=[N+]=Nc1ccccc1[C@H]1OC(c2ccc(OCCCO)cc2)=N[C@@]1(Cc1ccccc1)C(=O)NCc1ccccc1	1.29	1.2	0.425	0.997	1.15	0.291	0.361	0.362	0.415	-6.55 (inactive)	0.821	-5.4 (inactive)	-0.638 (inactive)	-0.16 (inactive)	-1.26 (inactive)	0.501	0.0301	0.104	0.383	-0.272
COC(=O)[C@@]1(Cc2ccc(F)cc2)[C@H]2c3cc(C(=O)N(C)C)n(CCSCCO)c3C[C@H]2CN1C(=O)c1ccccc1	2.06	0.674	0.879	0.241	0.297	-0.254	0.554	-0.601	0.45	0.0635 (inactive)	-0.0292	-0.259 (inactive)	-0.482 (inactive)	-0.565 (inactive)	0.222 (inactive)	0.352	-0.0001	0.0627	0.387	-0.509
CO[C@H]1O[C@H](CO)[C@@H](OC(=O)Nc2cccc(F)c2)[C@H](OC(=O)Nc2ccc3c(c2)OCO3)[C@H]1OC(=O)Nc1ccc2c(c1)OCO2	1.62	1.26	0.807	0.884	1.32	0.819	-0.358	0.9	1.15	-5.24 (inactive)	0.146	-2.58 (inactive)	-0.905 (inactive)	0.195 (inactive)	-0.724 (inactive)	-0.0782	0.0155	0.967	1.2	1.52
